# Bioassay records deposited in PubChem by National Center for Advancing Translational Sciences (NCATS).
# Most compounds without a hit are left out; they make up all but 1.3% or so of the library.
# TRPV1 potentiator: enhances activation of the human vanilloid receptor TRPV1; Q8NER1; TRPV1-expressing cells, Fluo-8 calcium influx, capsaicin EC20 potentiation; potentiation, % at 8.33 µM; 0.02% of 320,000 active; AID 540277; in the data active = potentiation above about 80%; inconclusive = between about 30% and that limit; also: 0% is about no effect
#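 Fluo-8 calcium influx in TRPV1-expressing cells, kinetic read (ex 480/em 520 nm). Compound added and read 3 min for agonist activity, followed by capsaicin at EC20 final and 2 min further read for enhancement.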
# TRPV1 ag: agonists of human vanilloid receptor 1 (TRPV1). AID 540275. activation, % at 8.33 µM. 0.19% of 320,000 active. Q8NER1. TRPV1-expressing cells, Fluo-8 calcium influx, agonist mode; in the data active = activation above about 80%; inconclusive = between about 30% and that limit; also: 0% is about no effect
#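 Cells expressing TRPV1 were dye-loaded with Fluo-8 and read kinetically: 10 s baseline, 3 min after compound (agonist portion), then 2 min after EC20 capsaicin (allosteric enhancer portion). Calcium-bound dye fluorescence at 480/520 nm.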
# KCNH2 WT inh: inhibitors of human wildtype KCNH2 potassium channel; activity change, % at 1.84 µM; 0.37% of 340,000 active; U2OS, BacMam KCNH2, thallium flux FluxOr; active compounds read low; AID 720551;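 active = maximum activity change below -70%; inconclusive = maximum activity change between -70% and -50%; inactive = maximum activity change above -50%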; also: % is scaled to controls: 0 for no effect and ±100 for the full control effect
#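 U2OS cells transduced with wild-type KCNH2 virus are loaded with FluxOr dye for 45 min, and thallium flux is measured in kinetic reads before and after stimulation buffer. Rate constants are normalized to DMSO controls.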
# MBNL1-CUG inh: blocks human MBNL1 binding to CUG repeat RNA | Q9NR56 | TR-FRET MBNL1-His/biotin-(CUG)12 binding, 665/545 ratio | Potency, µM (series often up to 57.5 µM), for the others: top-dose activity change, negative = inhibition, most hits filed as inhibitors | 0.036% of 280,000 active | AID 2675; active = well fitted inhibition curve with a large enough effect in the signal ratio, with a control signal flat, not every such curve was filed as active; inconclusive = small, poorly fitted or top-dose-only effect, or effect the other way, or a change in a side signal; inactive = no such curve, though single readings can be large or run the other way; the % refers to the signal ratio; also: potency is read from the fitted curve at half-maximal effect; % is scaled to controls: 0 for no effect and ±100 for the full control effect
#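 Inhibition of protein-RNA binding appears as loss of TR-FRET between terbium anti-His antibody on MBNL1-His and streptavidin-XL665 on biotin-(CUG)12. Activity is normalized to buffer-only and uninhibited-complex controls.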
# KCNH2 3.1 inh: KCNH2 3.1 (human) potassium channel inhibition | activity change, % (tested at about 1.8 µM) | U2OS KCNH2 3.1, thallium flux FluxOr; active compounds read low | 0.95% of 340,000 active;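 active = maximum activity change below -70%; inconclusive = maximum activity change from -70% to -50%; inactive = maximum activity change above -50%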;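 also: thallium influx rate constant from kinetic fluorescence after stimulation buffer; % is scaled to controls: 0 for no effect and ±100 for the full control effect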
#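 FluxOr-based Tl+ influx in U2OS cells transduced with KCNH2 3.1 virus; rate constants normalized to DMSO controls.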
# * marks the source's active call; other numbers are inactive results; ? = inconclusive; nt = no result shown.
SMILES,TRPV1 potentiator,TRPV1 ag,KCNH2 WT inh,MBNL1-CUG inh,KCNH2 3.1 inh
COC(=O)c1cc(S(=O)(=O)N2CCN(c3ccccc3F)CC2)c[nH]1,-8.3,8.7,7.7,-5.1%,-78.7*
O=C(OCC(=O)N1CCc2ccccc21)c1cncc(Br)c1,10.0,-1.7,11.4,-2.9%,6.8
NC(=O)c1ccsc1NC(=O)CSc1nncs1,-0.8,-0.1,-12.1,nt,6.0
Cc1c(NC(=S)N2CCN(c3ccc(F)cc3)CC2)c(=O)n(-c2ccccc2)n1C,6.5,0.2,18.2,-1.3%,-6.7
COc1ccc(-c2cc(C(=O)Nc3ccc(OC)cc3OC)no2)cc1,26.6,-4.7,1.6,-3.4%,-108.3*
Cc1cc(C=C2C(=O)c3ccccc3C2=O)c(C)n1-c1ccccc1,4.6,21.2,13.5,7.1%,-1.2
Cc1ccc(S(=O)(=O)N2CCOCC2)cc1NC(=O)COC(=O)CNC(=O)c1ccccc1,-3.7,4.9,5.6,nt,-97.7*
Cc1nc2ccccc2cc1OCc1ccccc1,6.6,?,0.9,7.0%,-12.0
S=c1[nH]nc(CSCCOc2ccc(Cl)cc2Cl)o1,6.4,0.3,-154.4*,0.1%,-165.6*
COc1ccc(/C=N/NC(=O)c2ccoc2C)cc1CN1CCN(c2ccc(F)cc2)CC1,10.0,-4.5,-48.6,-28.5%,-110.2*
Cc1ccc(S(=O)(=O)Nc2cccc(C(=O)NC3CCN(Cc4ccccc4)CC3)c2)cc1F,-7.4,24.6,-39.2,nt,-80.4*
CCC(=O)c1ccc(N2CCN(C(=O)Cc3ccccc3)CC2)c(F)c1,-25.8,26.9,-3.1,-0.1%,2.0
CCC(CC)NC(=O)Nc1ccccc1C(F)(F)F,-21.4,10.0,-111.6*,-4.2%,-18.3
Cc1[nH]n(-c2ccc([N+](=O)[O-])cc2)c(=O)c1C=NCCN1CCN(C(=O)c2ccc(Br)cc2)CC1,2.4,-3.2,-107.8*,19.1%,-84.0*
Cc1cc(NC(=O)CSCC(=O)N(C)Cc2ccc(Cl)c(Cl)c2)no1,-6.3,?,-95.3*,-6.6%,10.2
CSc1ccccc1NC(=O)CN(C)CC(=O)NCc1ccccc1,-18.6,19.7,-4.4,-5.1%,-1.0
C/C(=N/NC(=O)c1ccncc1)c1ccc(NC(=O)c2ccccc2)cc1,-13.5,?,0.8,0.9%,-14.5
CCOC(=O)C1(CCc2ccccc2)CCN(Cc2ccc(OC)cc2)CC1,1.3,7.8,-136.3*,-17.3%,-111.4*
COc1ccc(/C=C2\Sc3ccc(C(=O)NC4CC4)cc3N(C)C2=O)cc1OC,10.7,4.2,0.2,?,-2.8
C=CCOC(=O)C(C#N)c1nc2ccccc2nc1N1CCN(Cc2ccccc2)CC1 (configuration not stated),-3.0,0.8,?,12.5%,-87.0*
Cc1cc(C)n(CC(=O)O)n1,13.1,-0.1,-6.9,-14.0%,-182.5*
COc1cccc(CCN2CCC(CNS(=O)(=O)c3cc(-c4cc(C)no4)ccc3C)CC2)c1,18.3,4.0,21.0,-6.4%,12.8
CC(C)Cn1c(N2CCN(CC(=O)Nc3ccc(Cl)cc3)CC2)nc2ccccc21,8.0,0.3,-16.0,-8.2%,-74.5*
CCN1CCN(c2ccc(S(=O)(=O)N3CCCCC3)cc2NC(=O)c2cccc(OC(F)F)c2)CC1,2.3,-1.5,-83.9*,nt,-117.7*
CSc1ccc(/C=N/NC(=O)c2ccc(C)c(C)c2)cc1,-2.0,82.1*,-2.9,-1.6%,-15.1
SMILES,TRPV1 potentiator,TRPV1 ag,KCNH2 WT inh,MBNL1-CUG inh,KCNH2 3.1 inh
Cc1cc(Sc2nnc(N)s2)c2ccccc2n1,24.2,-10.6,3.5,17.6%,-77.8*
CCOC(=O)C1CCCN(C(=O)Nc2ccccc2)C1 (configuration not stated),7.0,-2.9,5.1,-5.9%,-73.0*
O=C(CCc1nc2ccccc2[nH]1)Nc1ccc2c(c1)OCO2,-19.3,-6.0,1.7,-2.1%,-197.6*
CC(Nc1nc(-c2ccc(F)cc2)cs1)c1nc2cc(C(F)(F)F)ccc2n1CCCO (configuration not stated),nt,nt,-15.9,nt,-11.6
Cc1[nH]c2ccc(C(=O)O)cc2c1C,3.7,2.7,-2.1,-10.2%,0.3
Cc1ccccc1N1CCN(C(=O)CCN2C(=O)c3ccccc3C2=O)CC1,nt,nt,-2.2,12.3%,1.2
O=C(c1cc([N+](=O)[O-])ccc1N1CCOCC1)N1CCCC1,13.1,0.5,-3.4,?,-7.4
